Source: PubChem BioAssay (NCI)
This is part of a sample that, as a whole, favours compounds with a hit. Of some 79,000 tested, about 15% had one in any assay. Rule as the data show it: active = growth inhibition above about 70%; inactive = the rest.

Columns and labels:
[1] = NCI Yeast Anticancer Drug Screen. Data for the rad50 strain (AID 155);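 also: 0% = growth of vehicle-only cultures of the same strain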; settings: S. cerevisiae rad50 strain growth inhibition, active compounds read high; at 50.0 µM unless noted
Method in brief: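 Genetically altered yeast (DNA repair pathway); compound treatment; growth inhibition vs vehicle ctrl.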

[2] = NCI Yeast Anticancer Drug Screen. Data for the mec2-1 strain (AID 157); settings: S. cerevisiae mec2-1 strain, active compounds read high; at 50.0 µM unless noted
Method in brief: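 Growth inhibition is read against vehicle-treated controls after compound exposure of the mec2-1 yeast strain, which is defective in DNA damage repair or cell cycle control.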

[3] = NCI Yeast Anticancer Drug Screen. Data for the sgs1 mgt1 strain (AID 161);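 also: 0% = growth of cultures given vehicle only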; settings: S. cerevisiae sgs1 mgt1 strain, active compounds read high; at 50.0 µM unless noted
Method in brief: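 Percent growth inhibition was derived by comparing compound-exposed mutant yeast with vehicle-exposed cultures. The strain carries alterations in DNA damage repair.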

[4] = NCI Yeast Anticancer Drug Screen. Data for the cln2 rad14 strain (AID 165);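 also: 0% = growth equal to vehicle treated cultures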; settings: S. cerevisiae cln2 rad14 strain, active compounds read high; at 50.0 µM unless noted
Method in brief: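 Growth inhibition, relative to vehicle-treated controls, is the read-out. The test organism is a yeast strain with defined genetic alterations, cln2 rad14.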

[5] = NCI Yeast Anticancer Drug Screen. Data for the bub3 strain (AID 167); settings: S. cerevisiae bub3 mutant strain, active compounds read high; at 50.0 µM unless noted
Method in brief: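 Yeast carrying a defined mutation is treated with each compound, and growth is compared with that of vehicle-exposed cells to give inhibition.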

[6] = NCI Yeast Anticancer Drug Screen. Data for the mlh1 rad18 strain (AID 175); settings: S. cerevisiae mlh1 rad18 strain growth inhibition, active compounds read high; at 50.0 µM unless noted
Method in brief: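 Cells of a genetically altered yeast strain, deficient in DNA damage repair, were treated with compound. Their growth was then compared with that of vehicle-treated cultures to give inhibition.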

Measured: growth inhibition

CCc1ccc2c(c1)CCCC2(C)C
inactive: [1] -2.5% | [2] -10.2% | [3] 2.25% | [4] -8.3% | [5] 0.3% | [6] -0.05%

O=S1(=O)CCC12CC1c3ccccc3C2c2ccccc21 (stereo unspecified)
inactive: [1] -6.1% | [2] -6.05% | [3] -11.6% | [4] -2.85% | [5] -11.1% | [6] -6.85%

C[C@H](C(=O)O)C(=O)NC(=O)N(Cc1ccccc1)N=O
inactive: [1] -24% | [2] -24.6% | [3] -26.8% | [4] 14.3% | [5] -1.25% | [6] -8.3%

O=c1[nH]c(C(F)(F)F)c([N+](=O)[O-])c(=O)[nH]1
inactive: [1] -40.9% | [2] -22.4% | [3] 1.6% | [4] -26.4% | [5] -1.9% | [6] -4.7%

CCCC(=O)OC1CC(n2cc(F)c(=O)[nH]c2=O)OC1CO (stereo unspecified)
inactive: [1] 8.6% | [2] 0.45% | [3] 11.6% | [4] 2.55% | [5] 7.85% | [6] -28.6%

CC(=O)OCc1c(COC(C)=O)c(-c2ccc(Cl)cc2)n2c1CCC2
inactive: [1] 34% | [2] 16.6% | [3] 19.3% | [4] -18.1% | [5] 9.6% | [6] 23.9%

O=C(O)C1CCC(=O)N1Cc1c[nH]c2ccccc12 (stereo unspecified)
inactive: [1] -2.2% | [2] -7.4% | [3] -10.2% | [4] -0.15% | [5] 15.4% | [6] -10.8%

Cc1c(NC(=S)NC(=O)c2ccc([N+](=O)[O-])cc2)c(=O)n(-c2ccccc2)n1C
inactive: [1] 19.6% | [2] 5.7% | [3] 16.2% | [4] 17.9% | [5] 32.9% | [6] 18.6%

CCCOC(=O)c1ccc(O)cc1.[Cu+2]
inactive: [1] 5% | [2] -13.3% | [3] -14% | [4] -34.4% | [5] -3.05% | [6] 12.7%

CC(N1CCS(=O)(=O)CC1)P(=O)(O)O (stereo unspecified)
inactive: [1] 0.3% | [2] 8.3% | [3] 8.8% | [4] -8.5% | [5] 17.8% | [6] 2.3%

COc1cc(C(=O)N2CCOC23CCN(Cc2ccccc2)CC3)cc(OC)c1OC
inactive: [1] -1.5% | [2] -30.6% | [3] -7.8% | [4] 13.2% | [5] -6.9% | [6] 2.7%

COC(=O)CCSCc1ccccc1
inactive: [1] 2.65% | [2] 2.55% | [3] -1.6% | [4] -10% | [5] 4.8% | [6] 3.55%

CO/C(=N\N=C\c1ccc(Cl)cc1Cl)c1ccncc1
inactive: [1] -25.9% | [2] -40.4% | [3] -53% | [4] -23.4% | [5] -27.8% | [6] -54.6%

CCCCCCCCCCCCCCCCCCS(=O)(=O)CC(O)CO (stereo unspecified)
inactive: [1] -4.45% | [2] 5.2% | [3] -1.4% | [4] 2.4% | [5] -11% | [6] 12.4%

NC1=CN(CCCO)C2=N/C(=C\c3ccccc3)C(=O)N12
inactive: [1] 14.2% | [2] -3.65% | [3] 26.4% | [4] 8.9% | [5] -3.3% | [6] 12.7%

CCOC(=O)c1[nH]cc(C(=O)O)c1C
inactive: [1] 15.3% | [2] 0.15% | [3] 6.05% | [4] -44.7% | [5] 1.25% | [6] 17.2%

Cc1ccc(S(=O)(=O)CCC#N)cc1
inactive: [1] 0.25% | [2] 8.2% | [3] -5.65% | [4] -9.35% | [5] -8.2% | [6] -11.7%

O=c1[nH]c(/C=C/c2ccccc2)c([N+](=O)[O-])c(=O)[nH]1
inactive: [1] -7% | [2] 2.9% | [3] -12.7% | [4] -19.6% | [5] 26.6% | [6] 16.8%

NNC(=O)C(c1ccccc1)c1ccccc1
inactive: [1] 6.4% | [2] -8.95% | [3] -18.8% | [4] 3% | [5] -28.9% | [6] -0.25%

Cc1nc2ncnc(N)c2[nH]1
inactive: [1] 3.55% | [2] -11% | [3] -12.5% | [4] -28.7% | [5] 11.2% | [6] -5.95%

COc1ccc(-n2c(N)c(C#N)[nH]c2=O)cc1
inactive: [1] -8.7% | [2] -36.1% | [3] -14% | [4] -11.8% | [5] 6.05% | [6] -21.3%
